BoNT-A LC inh2: BoNT/A light chain protease inhibitors, primary screen, biochemical, flow cytometry, MLPCN library | inhibition, % at 10 µM | 360,000 compounds, 0.17% hits | multiplex microsphere protease substrate cleavage
Anthrax LF prot: Bacillus anthracis LF protease inhibitors, primary screen, biochemical, multiplex microsphere, MLPCN library; Lethal factor (Bacillus anthracis), P15917; multiplex microsphere protease cleavage assay; inhibition, % at 10 µM; 360,000 compounds, 0.12% hits; AID 588501, 2011
Target sequence (P15917 whole entry, looked up): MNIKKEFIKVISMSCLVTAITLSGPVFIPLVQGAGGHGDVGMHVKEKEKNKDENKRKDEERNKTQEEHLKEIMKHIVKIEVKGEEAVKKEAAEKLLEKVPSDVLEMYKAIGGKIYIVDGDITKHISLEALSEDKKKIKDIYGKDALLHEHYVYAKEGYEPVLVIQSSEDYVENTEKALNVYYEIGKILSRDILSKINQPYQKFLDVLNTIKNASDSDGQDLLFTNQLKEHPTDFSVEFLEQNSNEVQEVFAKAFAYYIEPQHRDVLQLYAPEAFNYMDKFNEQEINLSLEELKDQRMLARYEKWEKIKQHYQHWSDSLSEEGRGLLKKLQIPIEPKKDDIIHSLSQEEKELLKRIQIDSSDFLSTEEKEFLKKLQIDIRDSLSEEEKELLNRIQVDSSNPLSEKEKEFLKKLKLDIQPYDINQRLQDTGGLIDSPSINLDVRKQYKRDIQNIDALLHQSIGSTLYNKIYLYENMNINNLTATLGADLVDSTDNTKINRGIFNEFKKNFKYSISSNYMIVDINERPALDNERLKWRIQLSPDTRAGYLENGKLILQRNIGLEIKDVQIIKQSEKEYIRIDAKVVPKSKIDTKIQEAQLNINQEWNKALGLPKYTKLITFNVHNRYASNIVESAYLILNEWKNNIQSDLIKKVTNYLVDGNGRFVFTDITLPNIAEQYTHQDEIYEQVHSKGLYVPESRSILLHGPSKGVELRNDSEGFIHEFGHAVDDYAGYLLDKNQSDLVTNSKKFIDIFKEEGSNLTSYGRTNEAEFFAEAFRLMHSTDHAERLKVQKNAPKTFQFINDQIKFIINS
Bead autofluor: flagged as autofluorescent in microsphere protease counterscreen; 360,000 compounds, 3.1% hits; compound autofluorescence counterscreen, microsphere flow cytometry; hits give high values; fluorescence intensity (test concentration not listed); in the data active means fluorescence intensity above about 16000; inconclusive means no clear call, values can overlap the other calls
BoNT F protease: BoNT/F light chain protease inhibitors, primary screen, biochemical, flow cytometry, MLPCN library; Multiplex microsphere protease cleavage assay; Botulinum neurotoxin type F light chain protease (Clostridium botulinum); 360,000 compounds, 0.22% hits; inhibition, % at 10 µM; in the data active means inhibition above about 35%, passing the limit was not always enough; inconclusive means no clear call, values can overlap the other calls
Each line names hits and unclear results; the compound was inactive in the other large screens. Compounds with a hit are over-represented: about 3.5% of the library has one in this group of screens. Unless noted, no stated cut-off is given here; in the data, active means inhibition above about 30%; inconclusive means no clear call, values can overlap the other calls; inactive means below that.

COc1cccc(NC(=S)N2CCN(C/C=C/c3ccccc3)CC2)c1	Bead autofluor 22410
Cn1cc(S(=O)(=O)NC[C@H]2O[C@@H](n3ccc(=O)[nH]c3=O)[C@H](O)[C@@H]2O)cn1	none
CCc1nc(SCc2nc3ccccc3[nH]2)c2oc3ccccc3c2n1	Bead autofluor 17511
Cc1cc2c3c(c1)C1(C(=O)N3C(C)(C)CC2C)C(C#N)=C(N)Oc2n[nH]c(C)c21 (stereo not drawn)	BoNT-A LC inh2 inconclusive, Bead autofluor 21117
Cc1cc(C)c(OCCN2C(=O)NC(C)(C)C2=O)c(Cl)c1	Bead autofluor 22616
CN1CCN(c2ccc(-c3cc(NC=O)c4ncc(-c5ccccc5)n4c3)cc2)CC1	none
CC1Oc2ccccc2N(CC(=O)N2CCCCC2)C1=O (stereo not drawn)	none
CCOc1cc(-c2cc(-c3ccc(C)cc3)nc(N)c2C#N)ccc1O	none
COc1ccc2nc(SCC(N)=O)[nH]c2c1	BoNT-A LC inh2 inconclusive, Bead autofluor 22930
COc1ccc(N2CCC(CNC(=S)Nc3cc(C)cc(C)c3)C2)cc1 (stereo not drawn)	none
CCOc1cc(/C=C(\C#N)c2[nH]nc(N)c2C#N)ccc1O	Bead autofluor 23984
CNc1c([N+](=O)[O-])cnn1-c1ccc(Cl)cc1Cl	Bead autofluor 18639
Cc1ccc(NC(=O)CCOc2ccccc2C)cc1C	none
N#CC1(NC(=O)Cn2cc(C(F)(F)F)cc(Cl)c2=O)CCCCC1	none
COc1ccc2c(c1)CCC1C2=NN(/C(C)=C\C(C)=O)C1c1ccc(F)cc1 (stereo not drawn)	BoNT-A LC inh2 inconclusive, Anthrax LF prot inconclusive, Bead autofluor 34486, BoNT F protease inconclusive
CCOc1ccc(OCc2cccc(C(=O)O)c2)cc1	Bead autofluor 22901
CC(NC(=O)COC(=O)CCC(=O)c1ccc(F)cc1)c1ccccc1 (stereo not drawn)	none
C(=C\c1ccccc1)/CN1CCN(C(c2cccs2)c2nnnn2-c2ccc3c(c2)OCCO3)CC1 (stereo not drawn)	none
Cc1ccc(Oc2ccc(NC(=O)c3ccco3)cc2)cc1	Bead autofluor 16687
O=c1[nH]c(=O)n(CCC2=CCCCC2)c(O)c1C=NCc1cccnc1	none
C=CCn1cnc2c(c1=O)c1nc3ccccc3nc1n2/N=C/c1ccccn1	Bead autofluor 20073
CC(=O)c1nc2ccccc2n1S(=O)(=O)c1ccc(Cl)cc1	BoNT-A LC inh2 inconclusive, Bead autofluor 18292
COc1ccc(CNC(=O)c2cc3c(=O)n4ccccc4nc3n(Cc3cccnc3)c2=N)cc1	none
CCCCNC(=O)c1cc2c(=O)n3cccc(C)c3nc2n(Cc2ccncc2)c1=N	Bead autofluor 24016
O=C(NC(C(=O)O)c1ccccc1)c1ccccc1 (stereo not drawn)	none
CC(=O)Nc1ccc(NC(=O)c2ccco2)cc1	Bead autofluor 22348
CN(C)/C=N/c1ncc(C(=O)c2ccc(Cl)cc2Cl)s1	none
CCCN1C(=O)/C(=C/c2c(NCCCOC(C)C)nc3c(C)cccn3c2=O)SC1=S	BoNT F protease 35
Cc1ccccc1Cn1nc(C)c(NC(=O)/C=C/c2cnn(C)c2)c1C	none
COCC(=O)N(Cc1cc2ccc(C)cc2[nH]c1=O)c1ccc(OC)cc1	BoNT-A LC inh2 inconclusive, Bead autofluor 23081
CC1CCN(S(=O)(=O)c2ccc(NC(=O)Cc3cccs3)cc2)CC1	Bead autofluor 20322
Cn1c(=O)oc2cc(S(=O)(=O)Nc3ccc4c(c3)OCCO4)ccc21	BoNT-A LC inh2 inconclusive, Bead autofluor 21945
COCc1n[nH]c(=S)n1-c1cccc2ccccc12	Bead autofluor 23066
CCc1ccc(OCCNC(=O)c2cc(SC)ccc2Cl)cc1	Bead autofluor 23443
CCCn1c(SCC(=O)Nc2cc(C)on2)nc2c1c(=O)n(C)c(=O)n2C	Bead autofluor 22114
Cc1ccc(-n2c(Cc3cccn3C)nnc2SCC(=O)Nc2ccc3c(c2)OCO3)cc1	Bead autofluor 24086
CCCc1ncc(CN2CCCCC2C(=O)Nc2ccc(Oc3ccccc3)nc2)cn1 (stereo not drawn)	none
COCC(=O)Nc1sc2c(c1C(=O)OC)C(C(=O)OC)CC2 (stereo not drawn)	Bead autofluor 20588
Fc1ccc(C2CC(c3ccco3)=NN2c2ccccc2)cc1 (stereo not drawn)	none
CNc1nc(Cl)c(SC)c(NCc2cccc(OC)c2)n1	BoNT F protease 48
COc1c(C)cc(C(O)c2ncc(-c3ccc(Cl)cc3)[nH]2)cc1C (stereo not drawn)	none
O=C(NCc1n[nH]c(=S)n1-c1ccccc1)c1ccco1	Bead autofluor 19724
O=C(Nc1ccon1)c1sc2cc(Cl)ccc2c1Cl	none
C=CCN1C(=O)CSc2ccc(C(=O)NC3CCCCC3)cc21	none
CS(=O)(=O)Cc1cccc(C(=O)NN(c2ccccc2)c2ccccc2)c1	none
CC(C)(C)c1ccc(-c2nnc(SCC(=O)O)n2N)cc1	Bead autofluor 22213
Cc1cc(/C=C(\C#N)C(=O)Nc2ccc(F)cc2)c(C)n1-c1ccc(N2CCOCC2)c([N+](=O)[O-])c1	Bead autofluor 22759
Cc1ccc(OCC(=O)N2CCCCC2)c(Br)c1	Bead autofluor 17161
C=CCC(NCc1ccccc1)c1ccccc1 (stereo not drawn)	none
O=C1/C(=C/c2cccnc2)Oc2cc(OS(=O)(=O)c3ccccc3)ccc21	none
CC(c1cccs1)N(Cc1ccco1)C(=O)Nc1ccc(Cl)c(Cl)c1 (stereo not drawn)	Bead autofluor 17014
Nc1nc2c([N+](=O)[O-])cccc2s1	none
CC(C)N1C(=S)N(Cc2ccco2)C(=O)C1CC(=O)Nc1ccccc1 (stereo not drawn)	none
O=C(NCN1CCc2ccccc2C1)c1ccccc1	Bead autofluor 17046
CCOc1cc(/C=N/NC(=O)CSc2nncn2C)ccc1OCc1cccc(C)c1	none
CSc1nc(=O)n2cccc(C)c2n1	Bead autofluor 21767
CCCNC(=O)c1cc(S(=O)(=O)N2CCc3ccccc32)ccc1F	Bead autofluor 16850
CCOC(=O)C1=NN(c2ccccc2)C2=NC(C)=C(C(=O)OC)C(c3cccs3)N12 (stereo not drawn)	none
CCCSC1=C(C#N)C(c2ccccc2OCC)CC(=O)N1 (stereo not drawn)	Bead autofluor 23587
CCOC(=O)CSc1nnc(-c2ccc(S(=O)(=O)N3CCOCC3)cc2)n1-c1ccccc1	none
CC1CN(C(=O)c2cc(S(=O)(=O)N3CCCCC3)ccc2Cl)CC(C)O1 (stereo not drawn)	none
CC(CC(=O)NCc1ccccc1)C1CCCO1 (stereo not drawn)	Bead autofluor 19114
NNC(=O)c1cccn(Cc2ccc(Cl)cc2Cl)c1=O	none
O=C1/C(=C\c2ccccn2)SC(=S)N1Nc1ncc(C(F)(F)F)cc1Cl	Bead autofluor 22887
CCC(=O)NC(=S)NNC(=O)c1ccc([N+](=O)[O-])cc1	Bead autofluor 20381
COc1cc([N+](=O)[O-])ccc1NC(=O)NNC(=O)c1sccc1C	none
COc1ccccc1CC(=O)Nc1cc2oc3ccccc3c2cc1OC	BoNT F protease 34

Source: PubChem (NMMLSC)
